The record followed here is PubChem BioAssay (NCI).

SMILES strings stand for the structures. Where “and” joins values, the source holds several entries; their conditions need not be identical. Identical values can stand only once. Compounds without any hit were thinned out: in the full panel of roughly 83,000, 20% have a hit.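 In brief: 96-well plates, 48 h treatment, single concentration, percent growth endpoint.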 Calls of active or inactive are those of the source. The calls were made as follows: active = growth percent below 10; inactive = the rest.

The assay relates to MDA-MB-468 breast. The assay can be described thus: NCI-60 one-dose screen, 48 h (100 = growth as untreated, 0 = no growth, -100 = all killed). The following applies: 10 µM unless noted.
Take `Nc1nccc(=S)[nH]1`: the growth was 109% (inactive). The value for `CC[N+](C)(CC)CCO` was 91.8% (inactive). With `O=P(O)(c1ccccc1)c1ccccc1I`, the growth is 89.5% (inactive).

Regarding `COc1ccc2cc(-c3nc(C)c(C(C)=O)c(-c4ccc(C)cc4)n3)ccc2c1`, the growth was 74.4% (inactive). The value for `O=c1oc2ccc(F)cc2c(=O)n1-c1ccc(F)cc1F` was -4.2% (active). As for `COc1ccc(C(=O)Nc2ccc3nc(N4CCCCC4)cc(C)c3c2)cc1OC`, the figure is 73.6% (inactive); as for `Cn1c(=O)[nH]c(=O)c2nc3c(nc21)-c1ccccc1C3=O`, 82.8% (inactive); as for `COc1ccc(/C=C2\Oc3cc(OCCCN4CCCC4)ccc3C2=O)cc1`, 74.1% (inactive).

In the case of `COc1cc(-c2cc(/C=C3\C(=O)Nc4cc(Cl)ccc43)[nH]n2)cc(OC)c1OC`, the growth is 58.3% (inactive). The value for `C=COC(=O)C(C)(C)C` was 106% (inactive); that for `CCOC(=O)n1cc(-c2nonc2-c2cn(C)c3ncccc23)c2cc(F)ccc21` was -7.17% (active); that for `CCN(CC)CCNC(=O)c1c(C)[nH]c(/C=C2\C(=O)Nc3cc(NC(=O)NC(=O)c4ccc(OC)cc4F)ccc32)c1C` was 75.2% (inactive). As for `Cc1nc(NC(=S)Nc2ccc(F)cc2)sc1C(=O)NNC(=S)Nc1ccc(F)cc1`, the figure is 44.6% (inactive); as for `O=C(NCCNc1nccc(-n2ccc3cccnc32)n1)c1ccc(C(F)(F)F)cc1`, 110% (inactive).

Take `CC1=NN(c2nc(-c3ccc(Cl)cc3)c(C#N)c(N3CCOCC3)n2)C(=O)C1`: the growth was 98.3% (inactive). As for `CCCCCCCCn1ccc2cc(NC(=O)Cn3cc(CN4CCOCC4)nn3)ccc21`, the figure is 88.2% (inactive); as for `CC(=O)Nc1ccc(OC(C)=O)cc1`, 5.17% (active) and 92.5% (inactive); as for `CC(=O)N1N=C(c2ccc(C)cc2)CC1c1ccc(Oc2ccc(Br)cc2)cc1` (stereo not given), 75% (inactive). The value for `COc1ccccc1Cn1cc2c(c1-c1ccccc1)CCc1cnoc1-2` was 10.9% (inactive); that for `COc1ccc2[nH]cc(/C=C3/C(=O)Nc4ccc(Cl)cc43)c2c1` was -10.9% (active). The value for `COc1ccc(-c2nc3c(c(-c4ccc(Cl)cc4)nn3-c3ccccc3)c(-c3ccc(O)cc3)c2C#N)cc1` was 54.8% (inactive); that for `Cc1cnc(SCc2ccc(Cl)cc2)[nH]c1=S` was 110% (inactive); that for `CCOC(=O)C1=NNC(c2ccc(Cl)cc2)C1C(=O)N1C(=S)NC(=O)C1CC(C)C` (stereo not given) was 102% (inactive). As to `COc1cccc(/C=N/NC(=S)NC2CC3CCC2C3)c1O` (stereo not given), the growth is 68.2% (inactive). As for `O=C1c2cccc3cccc(c23)C(=O)N1Nc1nc(N2CCOCC2)nc(N2CCN(c3ccccc3)CC2)n1`, the growth was -15.8% (active).

Take `COc1ccc(C2=Nn3c(NN)nnc3SC2)cc1`: the growth is 106% (inactive). On to `COc1cc(CNC(=O)CCSc2nc3ccccc3c(=O)n2Cc2cc(OC)c(OC)c(OC)c2)cc(OC)c1OC`, for which the growth was 1.82% (active). The value for `O=C(O)c1ccc(-n2cc(/C=N/Nc3ccc(F)cc3)c(-c3cc4ccccc4oc3=O)n2)cc1` was 119% (inactive); that for `COc1ccc(-c2nc(SCCC(C)C)nc(N/N=C\c3ccccc3O)c2C#N)cc1` was 88.6% (inactive); that for `O=C(Nc1cccc(-c2ccc(Cl)c(C(F)(F)F)c2)c1)C1CCN(Cc2cccc3cccnc23)CC1` was -5.03% (active). With `NNC(=O)/C(=C\c1ccc([N+](=O)[O-])cc1)CC(=O)c1ccc(Cl)c(Cl)c1`, the growth is 89.2% (inactive). Take `NS(=O)(=O)c1ccc(CN=C2NC(=O)S/C2=C\c2ccc(Br)cc2)cc1`: the growth is 97.1% (inactive). The value for `CCCCCCCCOC(=O)CC[C@@H](C)[C@H]1CC[C@H]2[C@@H]3[C@H](OC(=O)CCN)C[C@@H]4C[C@H](OC(=O)CCN)CC[C@]4(C)[C@H]3C[C@H](OC(=O)CCN)[C@]12C` was 3.95% (active); that for `Cc1c(Cl)cccc1S(=O)(=O)Nc1ccc2c(c1)C(=O)N(C1CCC(=O)NC1=O)C2=O` (stereo not given) was 27.2% (inactive); that for `O=S(O)c1cc(Cl)cc(Cl)c1OCc1ccccc1` was 84% (inactive).

On to `O=C1C=CC2(O)OC(c3ccccc3)CC(=O)C2=C1O` (stereo not given), for which the growth is 70.7% (inactive). For the molecule `C=C1C(=O)O[C@H]2[C@H]1CC/C(COC(=O)/C=C\C(=O)NCc1ccc(Cn3c(=O)sn(-c4ccc(OC)cc4)c3=O)cc1)=C\CC[C@@]1(C)O[C@@H]21`, the growth was -81.7% (active). As for `COc1cc2ccccc2cc1C(=O)NC(=S)Nc1ccc(-c2nc3ccccc3[nH]2)cc1`, the figure is 90.2% (inactive); as for `O=C1c2ccccc2C(=O)c2c1ccc1c(=O)n(-c3ccccc3C(F)(F)F)nnc21`, -50.3% (active); as for `C#CC#CC#CC#CC#CC#CC#CC#CC[C@@H]1OC[C@H](COC(=O)O[C@@H](C(=O)O[C@H]2C[C@@]3(O)[C@@H](OC(=O)c4ccccc4)[C@@H]4[C@]5(OC(C)=O)CO[C@@H]5C[C@H](O)[C@@]4(C)C(=O)[C@H](OC(C)=O)C(=C2C)C3(C)C)[C@@H](NC(=O)c2ccccc2)c2ccccc2)O1`, -8.1% (active).
